Over roughly 33,000 sequences, “E-score (-0.5 to 0.5)” has its median near -0.054; the highest 2% begin near 0.39. For the sample, the highest values were picked, then their nearest neighbours and some sequences at random.
biological target: Ylr278c (UniProt Q05854); assay: PBM E-score (8-mer binding enrichment) (E-score (-0.5 to 0.5)); higher = stronger / more preferred TF binding; conditions: protein concentration: 200 nM; construct: GST-DNA-binding domain
Description: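 Universal 'all 10-mer' protein binding microarrays (Agilent AMADID 015681) probed with GST-tagged S. cerevisiae TFs (full-length or DBD) made by in vitro transcription/translation (PURExpress), about 100-200 nM. Bound TF was detected with fluorescent anti-GST. Each ungapped 8-mer (which stands for itself and its reverse complement) is scored by the PBM enrichment score (E-score), a modified Wilcoxon-Mann-Whitney statistic from -0.5 to +0.5, computed with the Universal PBM Analysis Suite. Scale: above 0.35 generally sequence-specific binding.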

Sequence of UniProt Q05854 (Q05854 whole entry, the tested form may be a part): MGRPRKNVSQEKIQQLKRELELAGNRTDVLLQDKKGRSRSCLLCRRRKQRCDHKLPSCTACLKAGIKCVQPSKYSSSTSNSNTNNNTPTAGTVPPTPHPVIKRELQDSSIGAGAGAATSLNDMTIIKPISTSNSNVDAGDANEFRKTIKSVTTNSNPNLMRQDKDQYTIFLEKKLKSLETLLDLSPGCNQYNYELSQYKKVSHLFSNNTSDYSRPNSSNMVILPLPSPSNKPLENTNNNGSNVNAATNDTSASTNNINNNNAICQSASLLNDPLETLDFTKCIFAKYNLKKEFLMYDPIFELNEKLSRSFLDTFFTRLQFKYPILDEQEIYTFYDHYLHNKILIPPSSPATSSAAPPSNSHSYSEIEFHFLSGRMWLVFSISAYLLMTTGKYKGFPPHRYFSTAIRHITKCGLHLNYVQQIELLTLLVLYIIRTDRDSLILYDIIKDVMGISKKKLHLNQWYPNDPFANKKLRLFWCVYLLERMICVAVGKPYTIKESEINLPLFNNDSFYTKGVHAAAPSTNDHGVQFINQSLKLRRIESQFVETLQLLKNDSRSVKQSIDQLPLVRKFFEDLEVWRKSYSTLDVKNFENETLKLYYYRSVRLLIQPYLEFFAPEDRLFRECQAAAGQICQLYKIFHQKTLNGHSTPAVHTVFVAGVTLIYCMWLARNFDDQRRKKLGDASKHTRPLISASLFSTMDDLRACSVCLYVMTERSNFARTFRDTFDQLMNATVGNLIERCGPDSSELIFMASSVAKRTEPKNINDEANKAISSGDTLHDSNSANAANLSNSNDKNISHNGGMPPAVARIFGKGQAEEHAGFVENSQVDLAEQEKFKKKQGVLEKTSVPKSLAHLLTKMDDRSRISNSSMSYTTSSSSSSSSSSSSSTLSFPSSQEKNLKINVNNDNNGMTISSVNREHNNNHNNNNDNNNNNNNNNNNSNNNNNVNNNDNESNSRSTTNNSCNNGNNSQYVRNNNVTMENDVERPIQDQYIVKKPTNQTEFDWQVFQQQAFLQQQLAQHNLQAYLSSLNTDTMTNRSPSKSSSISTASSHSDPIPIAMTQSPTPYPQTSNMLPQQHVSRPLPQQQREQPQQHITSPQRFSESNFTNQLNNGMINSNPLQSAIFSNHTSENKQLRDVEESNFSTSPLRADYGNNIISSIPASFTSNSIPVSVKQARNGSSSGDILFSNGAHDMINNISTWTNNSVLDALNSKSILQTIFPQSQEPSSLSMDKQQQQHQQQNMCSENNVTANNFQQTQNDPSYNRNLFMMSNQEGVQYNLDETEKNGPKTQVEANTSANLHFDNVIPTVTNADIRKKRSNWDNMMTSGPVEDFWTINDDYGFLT

Row | Sequence | PBM E-score
1 | GACGGAAC | 0.192
2 | ATAAGTTG | -0.0479
3 | ACAAACTC | 0.155
4 | CCACTATC | 0.00626
5 | AATCCGTA | 0.195
6 | ATGCCGGG | 0.336
7 | CGGCCGTA | 0.225
8 | CTCCGTAA | 0.41
9 | CATAGCCG | 0.23
10 | TAAGGAAA | -0.131
11 | CGGGAGAC | 0.302
12 | AGGCCCCT | -0.194
13 | ATCCGGTA | 0.294
14 | CCTCGACG | -0.00055
15 | AATCCGGC | 0.425
16 | GCCTAGCA | -0.245
17 | AATGGTAA | 0.0806
18 | CAGCCGGC | 0.296
19 | CTTCAACC | -0.0749
20 | CTGGAGCC | 0.0766
21 | TCCCCGAA | 0.357
22 | CAAGTTAC | 0.0544
23 | CAGGACTG | -0.287
24 | ATCCGTGC | 0.125
25 | TCGGTCAA | 0.0369

Row | Sequence | PBM E-score
26 | CGTGGCCC | -0.0746
27 | ATGGAGTC | 0.0654
28 | GCTCCGCA | 0.377
29 | AAGGCCGG | 0.434
30 | AGGAGTAA | 0.0423
31 | TCCGGTAA | 0.44
32 | AGCGACTC | -0.142
33 | CCTCCGAA | 0.441
34 | AACTCCTC | 0.0657
35 | CCAGCGCA | 0.0176
36 | AGGATTTA | 0.00139
37 | AAGGAGAT | 0.0883
38 | TCCCCCGA | 0.263
39 | GAGCCGGA | 0.407
40 | TCTCGGAA | 0.414
41 | AAATCGGT | 0.148
42 | TAATTCCA | -0.0294
43 | TCCGCCGA | 0.437
44 | CGGGAGGA | 0.25
45 | TGGAGACA | -0.227
46 | CGAACTAA | -0.0681
47 | GCTTCGGA | 0.367
48 | CATCTCCG | 0.463
49 | CAGGAGAA | 0.0274
50 | AATCCGGA | 0.466

Row | Sequence | PBM E-score
51 | AGCCTCCG | 0.381
52 | ACCTCCTC | -0.0564
53 | GTCCGCCA | 0.293
54 | GCCGAGGA | 0.197
55 | CAGGCTAA | -0.247
56 | CCTCCGGC | 0.448
57 | ACTCCCAA | 0.0108
58 | CGATCGGC | 0.282
59 | AGGGCCCG | 0.152
60 | CACGGACG | 0.22
61 | ATCCGTCC | 0.18
62 | ACACCAAC | -0.126
63 | GCTCCGGA | 0.464
64 | CGGAGATC | 0.479
65 | CCGCCGCA | 0.266
66 | CCGGAACA | 0.442
67 | AACCGGCA | 0.215
68 | ATACCGGA | 0.405
69 | GGGCTCAC | -0.0724
70 | ATGCCGGC | 0.372
71 | AGGTCAAA | -0.237
72 | AGATCCGG | 0.41
73 | GGATCTGA | 0.00665
74 | CCGGAGTC | 0.451
75 | ACTAGCCT | -0.0654

Row | Sequence | PBM E-score
76 | AGTCCTGC | -0.116
77 | CTGCGAAA | -0.0633
78 | ACCTCCGG | 0.47
79 | CGCTCGGA | 0.408
80 | GAACGATC | 0.041
81 | CGGAGGAA | 0.436
82 | TAAAGAAA | 0.0382
83 | ATATTTTC | 0.0689
84 | ATTTATCC | 0.163
85 | GGGAGTGA | 0.0441
86 | CTTTCGTA | -0.173
87 | GACTCGGA | 0.4
88 | ATTCCGAC | 0.451
89 | ACTCCAAG | -0.198
90 | GTGACGTA | -0.142
91 | CCAGAGCG | -0.00204
92 | CCTCGGCG | 0.359
93 | CTGAGTTA | -0.248
94 | CCACTCCG | 0.437
95 | GTCCAAGA | -0.185
96 | ATGTTCTG | -0.11
97 | GCGCATAA | -0.0332
98 | CCTTTGAC | -0.121
99 | CCCAGTCC | -0.0128
100 | CCACATCC | 0.0271

Row | Sequence | PBM E-score
101 | ATGCCGAC | 0.318
102 | ACTCCATC | 0.275
103 | ATGGTCAC | -0.0597
104 | GGTTCGTA | -0.0544
105 | CGCGGATA | 0.32
106 | AGTTGGTA | -0.238
107 | TAGCCGGA | 0.42
108 | AGCTTACG | -0.143
109 | TGCTCCCA | -0.175
110 | AAGTCCTG | -0.106
111 | AGAGCGGA | 0.254
112 | ACTGGTGC | -0.0757
113 | GGAAGTTA | 0.204
114 | GCGGAGCC | 0.394
115 | AATACCTG | -0.107
116 | AACTCAGT | -0.15
117 | CCGGAAGA | 0.421
118 | GCGGAACC | 0.254
119 | AATCCCGT | 0.346
120 | GCCTATAA | -0.116
121 | AAGTGGGG | 0.0493
122 | CCTGATCG | -0.0211
123 | AAAGCGAT | 0.0361
124 | GCGCGGAC | 0.294
125 | GGGAGTAC | 0.0396

Row | Sequence | PBM E-score
126 | AATCCACG | 0.0023
127 | ATCCGTGG | 0.299
128 | ACATCGAG | -0.288
129 | GACCGGAC | 0.383
130 | CATCCGGG | 0.3
131 | ATTCGCTA | -0.0743
132 | ACGATCCG | 0.283
133 | AGCTCGGA | 0.322
134 | ACCAGTGC | -0.264
135 | TATCCGGA | 0.469
136 | GTATCGGA | 0.431
137 | CGGGCGGC | 0.31
138 | GTATCGCA | -0.0427
139 | ACCGGCGC | 0.351
140 | CCGGGAAG | 0.334
141 | AAGGTGGG | -0.161
142 | GCTCCGTA | 0.405
143 | CCCCCGGG | 0.296
144 | CCGGCCGG | 0.461
145 | CATCCGAA | 0.303
146 | CACCGCGC | 0.201
147 | AATCGGAG | 0.466
148 | GTAAATGA | 0.024
149 | CGGAACTA | 0.422
150 | CGCGTGGC | -0.00486

Row | Sequence | PBM E-score
151 | AGTCCGAT | 0.458
152 | AGGCACTG | -0.178
153 | CTCCGATA | 0.462
154 | ATCCGGGC | 0.406
155 | ATGGATGC | -0.0459
156 | GGTTGGCA | -0.173
157 | CCGAGAAG | 0.226
158 | CTGGTTGC | 0.123
159 | CATGCTAG | -0.256
160 | GTTCCGCA | 0.289
161 | AAGTTCAA | 0.118
162 | GCACCACC | 0.0569
163 | GTATGGGA | -0.174
164 | AAGGCCCG | 0.128
165 | ATCGGAGG | 0.426
166 | CGTCGTAG | 0.00558
167 | ACACCGAC | 0.26
168 | CCGGGATA | 0.395
169 | AGATCGGC | 0.224
170 | AGAAGACC | 0.0375
171 | ACCAGTCA | -0.036
172 | AAAAGCCT | -0.224
